Over roughly 25,000 sequences, “ln(normalized median fluorescence intensity)” has its median near 6.7; the highest 2% begin near 10. The sample as a whole holds a higher share of the highest values than the screen did.
What follows are sequences tested on PfHDP1 homeodomain (GST-tagged) (assay: gcPBM binding intensity (ln(normalized median fluorescence intensity)); higher = stronger DNA binding).
Outline: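 An Agilent 4 × 180k array carrying primer-extended double-stranded 36-bp intergenic genomic probes and negative controls received GST-tagged P. falciparum DNA-binding domains expressed in E. coli, about 25 μg on average, for 1 h. The binding buffer contained 1× PBS, 1% milk, 0.2 mg/ml BSA, 0.5% salmon testes DNA and 0.03% Triton X-100. Binding intensity is the top Masliner-normalised natural-log median intensity across replicate spots of either probe orientation, read after Alexa488 anti-GST antibody staining and a 488 nm scan.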

Row | Sequence | gcPBM binding intensity (ln)
1 | TGTGCCCAAAATTATGCACACACCTAAAATTAATTT [CACACA_site2914] | 10.5
2 | TTTCTATAATATATATGTACATATATAATATGTCGT [XGTACX_site3676] | 6.58
3 | TTGTTCGATATATGCACACAGTTTTGTTATTTTTCC [CACACA_site4972] | 9.91
4 | TGCTTTTCTTTTTGCACACTTATGCATATATATATA [CACACA_site2583] | 10.8
5 | TATAATAATAATGATAGTACGTATGAGTTCAAGAAA [XGTACX_site4918] | 6.34
6 | GAGATTTATTTATGTGCACACTAGAACAATTGGATC [CACACA_site2090] | 10.5
7 | AAATATCTACATATTTGTACATATTTATACATATTT [XGTACX_site6300] | 6.12
8 | TGTATTAAAAATTTGGTGCAACTTTTACATAATAAT | 10.8
9 | TAAAATATATTTTTCTGTACACAAAAATATATTAAA [XGTACX_site2813] | 6.24
10 | AAAAAAATATATATATATATATATATATTATATATG [GTGCAC_negctrl_site654] | 6.87
11 | GGATGCACACAAAAGGGTACATAAGAAAAAAACAGG [XGTACX_site8570] | 9.42
12 | CGTATGTGCGGACATGCATGCAATATACAAGAAAAA [TGCATGCA_site145] | 7.01
13 | AAAATTAACCGTAACACACACACATATAAATATGTA [CACACA_site7791] | 6.55
14 | TGCATAATTAAAAATGGTACACTGTATTTATAATAT [XGTACX_site1575] | 6.38
15 | ATTTTAAAAAGGATAGTGCAAATGTTAAAATAGGAC | 9.91
16 | AATTAAAAAATTTATGCACACTTTAAAAAAAAAAAA [CACACA_site5962] | 9.66
17 | GTTTATGTTAAACCATGTACTTAATATTTTATTCTT [XGTACX_site3761] | 6.29
18 | TTGTACAAAAATAATGCACACTATATCAAGTTTTTT [CACACA_site5898] | 10.3
19 | ATTTCTCTATCGTAATGTACAAAAAAAAGGGAAAAG [XGTACX_site1335] | 6.48
20 | TTTTATAATATTTAAAGTACATTCTAAAAATATAAT [XGTACX_site8033] | 6.01
21 | TGTAATCAAAAAAATAGTACATAAATTGTGTATACT [XGTACX_site5908] | 6.57
22 | TTATTTTATTTTTGTGCACACTGATAAATTGAAAAG [CACACA_site2949] | 11.2
23 | AGGGAATATTTTTATGCATGTGCTTACACATTACAA [TGCATGCA_site830] | 6.83

Row | Sequence | gcPBM binding intensity (ln)
24 | AAGAAAAAGAATAGACGGACAACTAATATAAAATAT [XGTACX_site7905] | 6.53
25 | TATATATATATATATATTTTAAATGATATAAATGGT [TGCATGCA_negctrl_site152] | 9.23
26 | ATGTAAAACATAAAATGTACATATTATACAAACTAT [XGTACX_site5797] | 6.87
27 | AATGAGAAGGACTGCACACTAAAATGGAAGGAGAAA [CACACA_site1575] | 6.97
28 | TTAATTATTATATAAGTGCAATAATAAAAAGTTGTA [GTGCAC_site9552] | 9.36
29 | AAAAATAGAGCAGCTCTCATATTTTTATGTGCAATA [CACACA_negctrl_site837] | 10.6
30 | GTAGACATTATAATGGTGCAAAAAAATTAACAAAAA [GTGCAC_site9891] | 10.6
31 | TTTATATTCTTAAGTGTGCACTATATATATATATAT [GTGCAC_site9719] | 10.5
32 | CCATTTGATAATAATGCACACCACATATATTTATAT [CACACA_site9002] | 10.1
33 | TATTATTTAATCAAATGTACATAGAAAATGTATGTA [XGTACX_site4433] | 6.21
34 | TTTTTAAAAAATAAGAAAAAATAAATATATTACAAA [XGTACX_negctrl_site191] | 6.58
35 | TTTTATTTTTTATTTGCACACAATATGTAAAAAAAT [CACACA_site2927] | 10.6
36 | ATTTTCTTTCTATGCACACGCACGTATTTGCACCCA [CACACA_site3350] | 10.9
37 | TAAATTGGTGCAAAGTGTACATATATATCTTTCCTA [XGTACX_site5458] | 10.4
38 | TATAAAATAAATTGTGCACACATATTTATAAATATG [CACACA_site2330] | 10.5
39 | ATATTATATAAATACACACACACATGCATGCACATA [CACACA_site4236] | 10.3
40 | ATATATATATATATTGCACACACAATTATTATTATT [CACACA_site8721] | 10.6
41 | TATTATAAAATATACACATGCAAAAACAAAATTTAC [TGCATGCA_site1051] | 7.03
42 | TATAATAATAATTATACATGCATGAATATTTATATG [TGCATGCA_site811] | 6.46
43 | CTTTTTTTTTTTTTTGCACACACATATATAAATATA [CACACA_site3950] | 10.6
44 | CATATAGTAATATATACACACACTTGTCTTGTAAAA [CACACA_site8238] | 6.54
45 | TTTATGAAACAGTGCACACATAAAAATATATACATA [CACACA_site2992] | 10.1
46 | AATATTGCACCATTTTGTACATAATATATTCAAATA [XGTACX_site475] | 10.3

Row | Sequence | gcPBM binding intensity (ln)
47 | TAATATAATGATGCAGTGCATATGTTAAAATGAAAA | 8.68
48 | TTCTGTATAATATAAAAACAAAAATTAAATTAAAAC [CACACA_negctrl_site81] | 6.43
49 | TATAATTTAAAATACACACACATATATATAATATAT [CACACA_site2000] | 6.76
50 | ATATTTAAAAATATAGTGCAATTATTCTAATGTGTT | 8.89
51 | GTTGTTATATAAAATTGTACATAAAAAACAAAATAT [XGTACX_site5313] | 6.8
52 | TTTTTAAAATTTTTAAAAATATTATGTTAAATATAT [CACACA_negctrl_site415] | 6.29
53 | TATAATATTTGGTGCACACAAATTAACAACTGTTTA [CACACA_site3742] | 10.8
54 | CTATTTTATATGTGCACACATATACACCCACAAATA [CACACA_site1131] | 10.1
55 | TTTTTTTTTTTTAATACACACATATTTATATTTATT [CACACA_site7802] | 6.63
56 | TTATATTTTTTAATTACACACAATTTTTATAAATAT [CACACA_site4148] | 6.66
57 | TTTTTTCATATAAATACATGCACACAAAAATATCAA [TGCATGCA_site602] | 8.53
58 | TATATATATATATATATTAATAATTAATATAAAAGA [XGTACX_negctrl_site32] | 9
59 | TAATGATAAATACATACACACAAAAAATGATATATA [CACACA_site7258] | 6.48
60 | TATATATATATCAAGTGTACTTGTGTTTGTAATATT [XGTACX_site8854] | 8.6
61 | TGGCACTAAAAAAATAAACACACAGATTTATATAAT [CACACA_site8386] | 6.51
62 | ATTTATGTTATATATACACACACAAAAGAAAAAAAA [CACACA_site8977] | 6.89
63 | TTATTTGAACAATATGCACACATTTTATTTATTTTA [CACACA_site3420] | 10.1
64 | TTTAACATTTCAGATGTGCACATTTTCCGAACCAGT | 10.9
65 | CTTGTCATTTTGCACACACACATGTATAGGTTATTA [CACACA_site7431] | 10.9
66 | TTATTTATTTTTATATGTACACAAAAAAAAAAAAAA [XGTACX_site1459] | 6.53
67 | TATATGCCTATAAGAAGTACTGTGTAATGTAATATA [XGTACX_site8089] | 6.67
68 | CACACGCACAGACACACACACACACGGATATAAATA [CACACA_site6301] | 7.76
69 | CAAGCTATGTATTCTACACACACATACACCCATATA [CACACA_site9133] | 7.22

Row | Sequence | gcPBM binding intensity (ln)
70 | ACAATTTTATTTAAAGTGCATGTAAAATTAAAACTT | 7.44
71 | AACTCATAGGAGTGTGCACACAAAAAATTAAAAAAA [CACACA_site8996] | 11
72 | TTATATAAAGAATGTACACACAGAAATGCACCCACA [CACACA_site2282] | 9.38
73 | TATTATATGTATTGCACACCTTCAACAACTACTTCT [CACACA_site655] | 10.6
74 | TTGTACATCTTTTGCACACGTAATGTTATTATAATA [CACACA_site1258] | 10.7
75 | CTTAAATTTTTAAATACACACATACACCCATACACA [CACACA_site4461] | 7.25
76 | CGAAATAAATCTTATGCACACAAATAATTAATTAAA [CACACA_site8491] | 10.5
77 | TTGTGCTTGATATCACGGACAAGCTCATATTATATA [XGTACX_site4553] | 6.03
78 | TTATATTTAGTATATGCACACTTTATGTTTGTTATT [CACACA_site5163] | 9.53
79 | GTTATATTTTTTTATACACACTGGAATATATAAATA [CACACA_site4282] | 6.76
80 | AATATTTATGGGTGCACACAAACATACATATATATA [CACACA_site3395] | 10
81 | ATATATTATGGGTGTGCACACAATATTTATATGTTC [CACACA_site2270] | 10.9
82 | ATAAAATATAAAAACGCACACAATTATAAGGGTGTA [CACACA_site177] | 6.96
83 | TTATTGTAAATATATGCATGTGCAAAATGAAAAAAA [TGCATGCA_site399] | 10.5
84 | ATATAGTTGTCATATTGTACACTTTAGGGTTGGTTA [XGTACX_site7339] | 6.64
85 | AATAATTTGGTCTTATCAAAAATTAAAAATAAATAA [XGTACX_negctrl_site430] | 6.05
86 | CTTAAAAACAAAAATGCACACATAATAAGCATATGT [CACACA_site9149] | 9.58
87 | ACTAGACAAAATATAATGCACACTATTATTTTTATT [CACACA_site2726] | 10.6
88 | TAAAGATATAAATGCACACGTATTAAAAAAAAAATA [CACACA_site952] | 9.54
89 | TTTTTTTCTTCTTTTCTCTTAAAAATATTGAATATT [CACACA_negctrl_site1762] | 6.28
90 | ATTACACATATAGTAGTGCAATAACTCCAAAAAAAA | 9.55
91 | AAAATTAAAAATAACACACACATATATATATTTATA [CACACA_site2776] | 6.54
92 | AAAAAAAAAAAAAAAAGTACACATCATTTTATGAAA [XGTACX_site1402] | 6.41

Reference: the supplement of paper PMC11417369
